Mcl-1 Bim block = human Bim-Mcl-1 interaction inhibition. AID 1009. Q07820. inhibition, % at 10 µM. hit rate 0.1% among 190,000. Bead-based flow cytometry, Bim peptide-Mcl-1 binding; in the data active = inhibition above about 40%
Target sequence (Q07820 whole entry, looked up): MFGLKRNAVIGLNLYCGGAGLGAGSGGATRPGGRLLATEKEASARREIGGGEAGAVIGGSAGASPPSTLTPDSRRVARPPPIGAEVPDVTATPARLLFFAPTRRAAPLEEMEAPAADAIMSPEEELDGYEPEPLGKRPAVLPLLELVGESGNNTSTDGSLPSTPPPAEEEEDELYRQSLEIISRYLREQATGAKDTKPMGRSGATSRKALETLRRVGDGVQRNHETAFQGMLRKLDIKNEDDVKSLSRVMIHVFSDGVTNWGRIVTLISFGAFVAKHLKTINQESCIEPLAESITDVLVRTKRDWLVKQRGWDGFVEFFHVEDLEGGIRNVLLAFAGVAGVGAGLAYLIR
GLD-1 TGE inh = GLD-1-TGE RNA interaction inhibition (C. elegans). Q17339. purified GLD-1 + fluorescein TGE RNA, fluorescence polarization. inhibition, % at 5.96 µM. hit rate 0.44% among 320,000. AID 2280;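 active = percent inhibition above a per-plate cutoff, the plate mean of test compounds plus 3 SD, cut at about 30% in these data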
Mcl1-Noxa inh = disrupts binding of human Mcl-1 to Noxa peptide; Q07820; TR-FRET Mcl-1/Noxa peptide binding, 2 h; inhibition, % at 21.7 µM; hit rate 1.5% among 220,000; AID 1022;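 active = compounds that cut the protein-peptide binding signal by more than 50% relative to plate controls in a single-dose test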;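 also: His-tagged Mcl-1 with rhodamine Noxa BH3 peptide and terbium anti-His antibody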
MCL1-BIM inh = disrupts human MCL1 binding to BIM-BH3 peptide; GST-MCL1 / FITC-Bim-BH3 fluorescence polarization; inhibition, % at 10.9 µM; hit rate 0.68% among 320,000;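 active = inhibition above the mean inhibition of all tested compounds plus 3 SD, set per campaign, cut at about 40% in these data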;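 also: higher means more loss of mP so more displacement of Bim peptide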
Mcl1-Bid inh = disrupts binding of human Mcl-1 to Bid peptide | Q07820 | TR-FRET Mcl-1/Bid-Dy647 peptide binding, 1536-well | inhibition, % at 21.7 µM | hit rate 0.97% among 220,000 | AID 1021;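 active = compounds that cut the binding signal by more than half at the single screening dose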;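 also: His-tagged Mcl-1 with europium anti-His antibody binding Bid BH3 peptide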
BCLXL inh = blocks human Bcl-xL binding to Bim BH3 peptide; Q07817; GST-Bcl-xL / FITC-Bim BH3 peptide fluorescence polarization; inhibition, % at 10.9 µM; hit rate 0.7% among 320,000; AID 2129;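 active = inhibition above the mean of all tested compounds plus 3 SD, cutoff set per campaign, cut at about 30% in these data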;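 also: inhibitors lower millipolarization by displacing the labeled peptide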
Target sequence (Q07817 whole entry, looked up): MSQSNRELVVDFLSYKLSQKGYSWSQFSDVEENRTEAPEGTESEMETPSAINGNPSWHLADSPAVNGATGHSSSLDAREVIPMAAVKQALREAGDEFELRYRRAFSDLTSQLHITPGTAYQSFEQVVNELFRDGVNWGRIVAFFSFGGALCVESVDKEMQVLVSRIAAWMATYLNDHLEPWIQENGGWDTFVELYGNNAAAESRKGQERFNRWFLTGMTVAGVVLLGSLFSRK
A number is an active result. This is a sample that favours compounds with a hit; in the whole collection about 2.3% have one here.

How did O=C1NC(=O)N(c2ccccc2)C(=O)/C1=C\c1ccc2c3c(cccc13)CC2 do in these assays?
Mcl-1 Bim block: inactive; GLD-1 TGE inh: inactive; Mcl1-Noxa inh: 81.0; MCL1-BIM inh: inactive; Mcl1-Bid inh: inactive; BCLXL inh: inactive

Results for CN(C)C(Cc1ccccc1)C(=O)c1cccs1 (stereo unspecified) ?
Mcl-1 Bim block: 48.0; Mcl1-Noxa inh: inactive; Mcl1-Bid inh: inactive

Results for COc1ccccc1N1C(=O)NC(=O)/C(=C/c2ccc([N+](=O)[O-])s2)C1=O ?
GLD-1 TGE inh: inactive; Mcl1-Noxa inh: inactive; MCL1-BIM inh: inactive; Mcl1-Bid inh: inactive; BCLXL inh: inactive

Results for C=CP(=O)(O)c1ccccc1 ?
Mcl-1 Bim block: inactive; GLD-1 TGE inh: inactive; Mcl1-Noxa inh: inactive; MCL1-BIM inh: inactive; Mcl1-Bid inh: 55.4; BCLXL inh: inactive

What do the screens show for `COC(=O)C1=C(c2ccc(S(C)(=O)=O)cc2)C[C@@H]2CC[C@H]1N2C(=O)NCCNC(C)=O`?
GLD-1 TGE inh: inactive; MCL1-BIM inh: inactive; BCLXL inh: inactive

How did N#CCC(=O)NN1Cc2ccccc2C1=N do in these assays?
Mcl-1 Bim block: inactive; GLD-1 TGE inh: inactive; Mcl1-Noxa inh: inactive; MCL1-BIM inh: inactive; Mcl1-Bid inh: inactive; BCLXL inh: 75.1

How did O=S(=O)(c1ccccc1)N1CC1c1ccccc1 (stereo unspecified) do in these assays?
Mcl-1 Bim block: inactive; GLD-1 TGE inh: inactive; Mcl1-Noxa inh: inactive; MCL1-BIM inh: inactive; Mcl1-Bid inh: inactive; BCLXL inh: inactive

How did CC(C)CC(C)N (stereo unspecified) do in these assays?
GLD-1 TGE inh: inactive; MCL1-BIM inh: inactive; BCLXL inh: inactive

Results for O=c1[nH]c(=O)n(Cc2ccccc2Cl)c(O)c1/C=C1/C=CC=N1 ?
Mcl-1 Bim block: inactive; GLD-1 TGE inh: inactive; Mcl1-Noxa inh: inactive; MCL1-BIM inh: inactive; Mcl1-Bid inh: inactive; BCLXL inh: inactive

How did COC(=O)C1=C(c2ccc(OC)c(OC)c2)C[C@@H]2CC[C@H]1N2C(=O)NCC1CC1 do in these assays?
GLD-1 TGE inh: inactive; MCL1-BIM inh: inactive; BCLXL inh: inactive

Results for CC(C)N1CCN(c2ccc(O)cc2)CC1 ?
Mcl-1 Bim block: inactive; GLD-1 TGE inh: inactive; Mcl1-Noxa inh: 54.3; MCL1-BIM inh: inactive; Mcl1-Bid inh: inactive; BCLXL inh: inactive

How did CCCCP(=O)(O)c1ccccc1 do in these assays?
Mcl-1 Bim block: inactive; GLD-1 TGE inh: inactive; Mcl1-Noxa inh: inactive; MCL1-BIM inh: inactive; Mcl1-Bid inh: inactive; BCLXL inh: inactive

How did Cc1ccc(N2C(=O)NC(=O)/C(=C\c3ccc([N+](=O)[O-])o3)C2=O)cc1 do in these assays?
Mcl-1 Bim block: inactive; GLD-1 TGE inh: inactive; Mcl1-Noxa inh: 69.7; MCL1-BIM inh: inactive; Mcl1-Bid inh: inactive; BCLXL inh: inactive

What do the screens show for `CC1CCC(NC(=O)CNC(=S)N2CC3CC(C2)c2cccc(=O)n2C3)CC1` (stereo unspecified)?
GLD-1 TGE inh: inactive; MCL1-BIM inh: inactive; BCLXL inh: inactive

Results for CCS(=O)(=O)NCc1nnc2n1-c1ccc(Br)cc1C(c1ccccc1Cl)=NC2 ?
GLD-1 TGE inh: inactive; MCL1-BIM inh: inactive; BCLXL inh: inactive

How did COC(=O)C1=C(c2ccccc2OCc2ccccc2)C[C@@H]2CC[C@H]1N2C(=O)NCCCOC(C)C do in these assays?
GLD-1 TGE inh: inactive; MCL1-BIM inh: inactive; BCLXL inh: inactive

How did Cc1ccc(N2C(=O)/C(=C/c3ccc(CN(CCC#N)S(C)(=O)=O)o3)C(=O)NC2=S)cc1 do in these assays?
Mcl-1 Bim block: inactive; GLD-1 TGE inh: inactive; Mcl1-Noxa inh: 68.8; MCL1-BIM inh: inactive; Mcl1-Bid inh: inactive; BCLXL inh: inactive

What do the screens show for `COc1ccc(-n2c(CNCCc3ccc(C)cc3)nc3ccccc3c2=O)cc1`?
GLD-1 TGE inh: inactive; MCL1-BIM inh: inactive; BCLXL inh: inactive

What do the screens show for `COc1ccc2[nH]c(C)c(CCNCc3cccnc3)c2c1`?
GLD-1 TGE inh: inactive; MCL1-BIM inh: 41.4; BCLXL inh: 42.5

How did COC(=O)C1=C(c2cccc(OCc3ccccc3)c2)C[C@@H]2CC[C@H]1N2C(=O)NCCCOC(C)C do in these assays?
GLD-1 TGE inh: inactive; MCL1-BIM inh: inactive; BCLXL inh: inactive

What do the screens show for `CCCNC(=O)N1[C@H]2CC[C@@H]1C(C(=O)OC)=C(c1cc3ccccc3o1)C2`?
GLD-1 TGE inh: inactive; MCL1-BIM inh: inactive; BCLXL inh: inactive

How did N=C1c2ccccc2CN1NC(=O)c1ccc(F)cc1 do in these assays?
Mcl-1 Bim block: inactive; GLD-1 TGE inh: inactive; Mcl1-Noxa inh: inactive; MCL1-BIM inh: inactive; Mcl1-Bid inh: inactive; BCLXL inh: inactive

How did Cc1ccc(N2C(=O)/C(=C/N3CCN(C(=O)c4ccco4)CC3)C(=O)NC2=S)cc1C do in these assays?
Mcl-1 Bim block: inactive; GLD-1 TGE inh: inactive; Mcl1-Noxa inh: inactive; MCL1-BIM inh: inactive; Mcl1-Bid inh: inactive; BCLXL inh: inactive

How did COc1ccc2[nH]cc(CCNCc3cccnc3)c2c1 do in these assays?
GLD-1 TGE inh: inactive; MCL1-BIM inh: inactive; BCLXL inh: inactive

How did Cc1ccc(N2C(=O)NC(=O)/C(=C\c3ccc(N4CCOCC4)cc3)C2=O)cc1 do in these assays?
Mcl-1 Bim block: inactive; GLD-1 TGE inh: inactive; Mcl1-Noxa inh: inactive; MCL1-BIM inh: inactive; Mcl1-Bid inh: inactive; BCLXL inh: inactive

How did C=C(C=O)CC1CC(O)[C@]2(C)OC3CC4OC5C[C@]6(C)O[C@]7(C)CCC8OC9C[C@]%10(C)OC%11C(C)=CC(=O)OC%11CC%10OC9C[C@@H](C)C8OC7CC6O[C@]5(C)CC5OC5C4OC3CC2O1 (stereo partly specified) do in these assays?
Mcl-1 Bim block: inactive; GLD-1 TGE inh: inactive; Mcl1-Noxa inh: inactive; MCL1-BIM inh: inactive; Mcl1-Bid inh: 77.6; BCLXL inh: inactive

What do the screens show for `Cc1ccc2c(c1)C1CN(C)CCC1N2C(=O)Nc1cccc(Cl)c1` (stereo unspecified)?
Mcl-1 Bim block: inactive; GLD-1 TGE inh: inactive; Mcl1-Noxa inh: 98.8; MCL1-BIM inh: inactive; Mcl1-Bid inh: inactive; BCLXL inh: inactive

Results for NC(N)=Nc1ccc2[nH]c3c(c2c1)C[C@@]1(O)[C@H]2Cc4ccc(O)c5c4[C@@]1(CCN2CC1CC1)[C@H]3O5 ?
GLD-1 TGE inh: inactive; MCL1-BIM inh: inactive; BCLXL inh: inactive

Results for COc1cccc(N2C(=O)NC(=O)/C(=C/c3ccc([N+](=O)[O-])s3)C2=O)c1 ?
GLD-1 TGE inh: inactive; Mcl1-Noxa inh: 61.4; MCL1-BIM inh: inactive; Mcl1-Bid inh: inactive; BCLXL inh: inactive

What do the screens show for `CC1=C2C3OC(=O)C(C)C3CC[C@@]2(C)C=CC1=O` (stereo partly specified)?
GLD-1 TGE inh: inactive; Mcl1-Noxa inh: inactive; MCL1-BIM inh: inactive; Mcl1-Bid inh: inactive; BCLXL inh: inactive

Results for COc1ccc(CN2C(=O)NC(=O)/C(=C/c3ccc([N+](=O)[O-])s3)C2=O)cc1 ?
GLD-1 TGE inh: inactive; Mcl1-Noxa inh: 65.0; MCL1-BIM inh: inactive; Mcl1-Bid inh: inactive; BCLXL inh: inactive

Results for Cc1cccc(N2C(=O)/C(=C/N3CCN(C(=O)c4ccco4)CC3)C(=O)NC2=S)c1 ?
Mcl-1 Bim block: inactive; GLD-1 TGE inh: inactive; Mcl1-Noxa inh: 61.7; MCL1-BIM inh: inactive; Mcl1-Bid inh: inactive; BCLXL inh: inactive

Bioassay records: PubChem, several laboratories
